# A selection: hits, their analogues and other compounds. The true share with any hit is near 12%.
# WT yeast gro inh = growth inhibition of WT yeast, mitochondrial fusion screen; hit rate 2.1% among 190,000; AID 1362; mitochondrial fusion phenotypic screen, WT strain; inhibition, % at 10 µM; in the data active = inhibition above about 58%; tested in S. cerevisiae
# KCC2 mod = modulators of human KCC2 chloride dependent transport | Q9H2X9 | KCC2 cells, thallium flux FluoZin-2 fluorescence | B-score of Tl+ flux slope (higher = more flux/activation; lower = inhibition) at 10 µM | hit rate 2.2% among 190,000;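 active = thallium flux slope and its plate-corrected score both differing from the plate sample mean at a set confidence after two filtering rounds, in either direction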;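 also: slope of fluorescence scaled to starting intensity during 10 to 20 s after thallium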
# ROMK mod = human ROMK K+ channel modulation, primary screen | Tet-inducible ROMK, thallium flux fluorescence; actives lie on both sides | B-score at 10 µM | hit rate 2% among 130,000 | P48048;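 active = signal ratio slope over the read window, or its plate-corrected B-score, at least 3 SD from the plate mean, either direction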;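 also: B-score of the F/F0 ratio slope over 7 to 12 s after thallium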
# L major viab = inhibitors of Leishmania major promastigote growth; Leishmania major promastigotes, resazurin fluorescence viability; AID 1063; inhibition, % at 10 µM; hit rate 9% among 200,000; in the data active = inhibition above about 50%;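 also: promastigotes grown with compound for 44 hours at 28 °C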
# Calpain2 inh = blocks pig calpain II enzyme activity. purified calpain II, fluorogenic peptide substrate, 30 min. inhibition, % at 16 µM. hit rate 0.37% among 220,000;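 active = inhibition above about 50%, limit read from the data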
# Numbers without * were called inactive; i = inactive; / = no result given; ! = not confirmed by another sample.
SMILES,WT yeast gro inh,KCC2 mod,ROMK mod,L major viab,Calpain2 inh
O=C(c1ccccc1F)N1CCC(N2CCCCCC2)CC1,-9.7,-0.38,0.817,72.8*,-16.8
C=C(C)[C@@H]1CC=C(CN2CCC(N3CCC(C(=O)N4CCCC4)CC3)CC2)CC1,19.4,-0.658,-0.77,79.4*,2.7
CCCN(CCC)C(=O)C1CC(=O)OC12CCCCC2 (stereo not drawn),-0.6,0.108,0.0933,-0.8,2.5
Cc1cccc(C)c1NC(=O)NC1CC2CCC(C1)N2Cc1cccs1 (stereo not drawn),11.9,/,/,-0.2,14.9
COc1ccc(-n2ncc(S(=O)(=O)c3ccccc3)c2-c2ccc(Cl)cc2)cc1,53.4,/,/,98.6*,52.4*
O=C(/C=C/c1ccc(-c2ccccc2[N+](=O)[O-])o1)c1ccco1,56.9,-1.7,0.322,58.6*,-11.3
Cc1c(Cl)cccc1NC(=O)CNCc1ccccc1F,2.2,-0.467,-1.62,-6.7,2.6
O=C(CSc1nnc(-c2cccnc2)n1Cc1ccco1)Nc1nc(-c2ccc(F)cc2)cs1,-4.1,-2.32,0.258,73.3*,-37.1
CCN(CC)CCN(Cc1cc2ccc(C)cc2[nH]c1=O)C(=O)Nc1ccc(Cl)cc1,3.1,0.00987,-0.48,63.3*,-27.4
COCCNC(=O)CC(=O)N/N=C/c1cccc(C(=O)OC)c1,-10.7,0.008,/,0.5,-1.6
Cc1ccc2c(c1)c1c(n2CC(O)Cn2c(C)nc3ccccc32)C(=O)CCC1 (stereo not drawn),11.0,0.0431,/,21.4,-210.5
Cc1ccc(C2=NC(=O)/C(=C/c3cc(O)c(O)c(Br)c3)S2)cc1,37.7,-0.441,2.13,-3.7,-192.3
COC(=O)/C=C(\C)NC(=O)c1ccccc1Cl,-7.9,/,/,18.5,16.7
O=C(/C=C/c1ccccc1)NC(=S)NNC(=O)c1cnccn1,/,0.812,0.388,/,-9.8
CNC(=S)SCCOc1ccccc1C,19.7,-0.0394,/,-4.6,15.5
O=C1C=CC(=O)N1CCNc1ncc(C(F)(F)F)cc1Cl,97.2*,-0.763,-0.0908,1.6,2.4
CSCCC(NC(=O)c1ccoc1C)C(=O)O (stereo not drawn),-17.5,-0.0573,1.01,65.2*,-8.7
CN1/C(=C\C=N\NC(=O)c2ccccc2Br)C(C)(C)c2ccccc21,-6.6,-1.88,-2.28,50.1*,21.8
CCN(CC)CCNC(=O)c1ccc(N2CCCCC2)c(NS(=O)(=O)c2ccc(C)cc2)c1,16.3,0.26,/,100.5*,-103.2
Cc1ccc(Cl)cc1Nc1nc(-c2sc(NC(=O)c3ccco3)nc2C)cs1,28.4,-0.31,-0.164,49.9,-125.6
CCCCCCCOC1(c2ccccc2)OC(=O)c2ccccc21 (stereo not drawn),54.9,-0.141,-0.219,-1.2,-8.3
COC(=O)c1ccc(/C=N/N2CCN(Cc3ccc(C)cc3C)CC2)cc1,16.8,0.937,-0.096,83.9*,6.7
CC(OC(=O)Cc1c(F)cccc1Cl)C(=O)NCCC1=CCCCC1 (stereo not drawn),-12.7,-0.502,0.795,52.3*,-3.2
O=c1cc(-c2cccc(F)c2)[nH]c2ccccc12,-12.2,0.0258,3.66,-2.8,-2.5
CCCS(=O)(=O)c1nc(S(=O)(=O)c2ccc(C)cc2)c(N2CCc3ccccc3C2)s1,-10.0,-1.37,/,61.4*,7.2
SMILES,WT yeast gro inh,KCC2 mod,ROMK mod,L major viab,Calpain2 inh
Cc1ccc(C(C)n2cc(C(=O)NCCN3CCN(C)CC3)nn2)cc1 (stereo not drawn),-20.3,/,/,92.0*,9.3
Cc1cccc(NC(=S)N(CCN(C)C)Cc2cc3cccc(C)c3[nH]c2=O)c1,-0.9,-0.03,-2.6,95.2*,-2.1
CCOc1cc(C(=S)N2CCOCC2)ccc1OS(=O)(=O)c1ccccc1,-2.7,-0.166,/,-3.8,6.7
Cc1ccc(CN(Cc2cc3cccc(C)c3[nH]c2=O)C(=S)NCCCN(C)C)cc1,-2.8,-0.635,-2.18,61.8*,-54.4
Cc1cc(Cl)ccc1OCC(=O)NCCCN1CCOCC1,5.6,/,-0.285,92.5*,8.5
COc1ccc(/C=N/NC(=O)c2ccccc2O)cc1Cn1nnc2ccccc21,/,-0.923,-0.731,/,-3.0
Cc1ccccc1Nc1c(-c2ccncc2)nc2ccc(Cl)cn12,23.3,-0.182,-1.7,75.2*,-21.9
Cc1cc(C(=O)CN2C(=O)NC3(CCCCC3)C2=O)c(C)n1-c1ccc2c(c1)OCO2,-16.9,-1.24,/,-2.1,-20.0
Cc1nc(C)c(C(=O)NNC(=O)Nc2ccc(Cl)cc2)s1,/,-0.0306,0.265,/,-0.4
CC(C(=O)NC(C)(C)C)N(Cc1cccs1)C(=O)CCN1CCc2ccccc21 (stereo not drawn),16.1,2.55,-0.175,26.3,-5.7
COc1cccc(NC(=O)NC2CCCCC2C)c1 (stereo not drawn),6.9,0.698,0.0805,7.4,4.0
C/C(NC1CCCCC1)=C(/C#N)C(=O)NCCN1CCOCC1,-9.3,0.446,-1.09,50.0*,-11.0
O=C1c2ccccc2C(=O)C1C1=Nc2ccccc2NC(c2ccccc2)C1 (stereo not drawn),-12.5,/,-0.611,0.1,17.9
CCc1ccccc1NC(=O)CN(C)C(=O)Cn1cc(C(F)(F)F)cc(Cl)c1=O,-17.2,-0.0866,0.0451,1.4,29.5
Cc1ccc(SC(C)C(=O)Nc2ccncc2)cc1 (stereo not drawn),-8.2,-0.488,-0.827,92.7*,18.5
CC1=CC(C)(C)Nc2ccc(OC(=O)C(C)N3C(=O)c4ccccc4C3=O)cc21 (stereo not drawn),5.9,0.948,/,100.6*,i
COC(=O)N1CCN(CCc2ccccc2)CC1,3.9,-1.06,-0.403,96.9*,-22.9
CCc1ccc(OC2=NS(=O)(=O)c3ccccc32)cc1,-4.0,-0.768,-0.138,-3.4,-2.4
COCCN1CCN(Cc2cn(C)nc2-c2ccc(Oc3ccccc3)cc2)CC1,/,-0.254,/,/,0.7
CC(C)c1ccc(N2C=Nc3ccc(C(C)C)cc3C2)cc1,/,0.0305,0.939,/,5.3
O=C(NCC1CCCO1)Nc1cc(Cl)cc(Cl)c1 (stereo not drawn),16.2,-0.032,0.764,-1.0,6.9
COc1ccc(CCNC(=O)CSc2nncs2)cc1,-10.5,0.637,/,58.6*,-8.2
COc1ccc(-c2nnc3sc(-c4ccco4)nn23)cc1OC,-11.3,0.613,/,35.8,-45.9
CCOc1ccc(Cl)cc1S(=O)(=O)N1CCN(c2ccc(F)cc2)CC1,38.2,/,/,2.9,59.5*
Cc1ccc(S(=O)(=O)NCc2c(-c3ccccc3)noc2C)cc1,/,-1.4,/,/,35.8
CCOc1cc(CNc2ccc(O)cc2)ccc1OCc1ccc(Cl)cc1Cl,17.6,/,/,42.2,50.0
Cc1nc2nc[nH]n2c(=O)c1NC(=O)c1c(-c2ccccc2Cl)noc1C,-7.5,-0.0341,0.152,-8.8,4.2

# Source: PubChem
